# Compounds with a hit are over-represented: about 3.8% of the library has one in this group of screens.
# Nrf2 activator: Nrf2 pathway activation | AREc32 ARE-luciferase reporter (MCF7-derived line), luminescence, 24 h | Potency, µM (titrated, usually from 46.1 µM), without a hit: at the top dose activation, usual class: activators | AID 624171 | 410,000 tested, 0.31% active; also: % of control where 0% means no effect; nearly all actives have a fitted effect of over 65% in size
#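 Steps: seed AREc32_Fluc cells (1000/well, 5% FBS OPTI-MEM); incubate overnight at 37 deg C; add 23 nL compound; incubate 24 hr; add Steady-Glo; hold 30 min RT; read luminescence.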
# Nrf2 inh: blocks Nrf2 signaling; A549 ARE-Fluc reporter, luciferase luminescence, 18-24 h; Potency, µM (highest dose often 46 µM), for inactives: top-dose activity change, negative = inhibition, most hits filed as inhibitors; 360,000 tested, 2.1% active; AID 504444; also: % is scaled to controls: 0 for no effect and ±100 for the full control effect; nearly all actives have a fitted effect of over 60% in size
#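 Nrf2 function is reported as luminescence of an ARE-controlled luciferase in A549 cells. Compounds were tested at several concentrations, and a CellTiter-Fluor read on the same wells flagged cytotoxicity.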
# IDH1 R132H inh: human IDH1 R132H inhibition; IDH1-R132H enzyme, NADPH consumption, diaphorase/resazurin fluorescence; Potency, µM (titrated, usually from 76.6 µM), inactives show at the highest dose activity change, negative = inhibition, usual class: inhibitors; 390,000 tested, 0.093% active; AID 602179; also: % is scaled to controls: 0 for no effect and ±100 for the full control effect; nearly all actives have a fitted effect of over 65% in size
# Target sequence (O75874 whole entry R132H, stated change not applied): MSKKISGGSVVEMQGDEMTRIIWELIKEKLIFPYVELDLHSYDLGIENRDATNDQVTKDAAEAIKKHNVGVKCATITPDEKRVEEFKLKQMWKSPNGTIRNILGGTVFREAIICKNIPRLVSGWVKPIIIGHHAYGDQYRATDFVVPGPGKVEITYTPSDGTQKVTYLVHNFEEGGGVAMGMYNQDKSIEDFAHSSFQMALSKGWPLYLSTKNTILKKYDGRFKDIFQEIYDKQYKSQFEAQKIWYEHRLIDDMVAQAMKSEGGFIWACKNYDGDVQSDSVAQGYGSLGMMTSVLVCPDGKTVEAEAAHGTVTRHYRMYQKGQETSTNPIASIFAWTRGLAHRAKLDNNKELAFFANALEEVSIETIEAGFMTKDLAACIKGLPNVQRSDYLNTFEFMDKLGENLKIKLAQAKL
#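 IDH1-R132H (0.5 ug/mL dispensed) in pH 7.5 Tris buffer was preincubated 30 min with compound, then given a substrate mix of 0.016 mM NADPH and 2 mM alpha-KG for 80 min at room temperature; remaining NADPH was read by diaphorase/resazurin fluorescence.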
# A549 viability: counter-screen for Nrf2 inhibitors: cytotoxicity in A549 cells; Potency, µM (titrated, usually from 46 µM), inactives show at the highest dose activity change, negative = cytotoxicity, usual class: inhibitors; 390,000 tested, 0.16% active; A549 ARE-Fluc cells, CellTiter-Fluor viability, 18-24 h; also: % is scaled to controls: 0 for no effect and ±100 for the full control effect
#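 A549 ARE_Fluc cells in 5% FBS OPTI-MEM were exposed to compounds in concentration-response for 18-24 h at 37 deg C. Viability was read by CellTiter-Fluor fluorescence (Ex 405/Em 525) after 30 min, before the luciferase read.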
# ELG1 repair inh: blocks ELG1-dependent DNA repair in HEK293T cells | HEK293T ELG1-luciferase reporter, luminescence, 16 h; DNA damage induced by 5-fluorouridine | Potency, µM (highest dose often 46.1 µM), without a hit: at the top dose activity change, negative = inhibition, actives largely listed as inhibitors | 330,000 tested, 2.3% active | AID 504467; also: % is scaled to controls: 0 for no effect and ±100 for the full control effect; nearly all actives have a fitted effect of over 55% in size
#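 Quantitative HTS, concentration-response format. 2,000 cells/well co-treated with 5-fluorouridine and compound, 16 hr in 5% CO2 at 37 °C; ONE-Glo luminescence read after 30 min.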
# Starred values were filed as active, the others as inactive; ? = inconclusive; . = not tested or not shown; [ ] = another dose, or the depositor's remark. Calls follow the shape of the dose curve; as a rule, active = well fitted curve in the direction sought with a large enough effect; inconclusive = small, poorly fitted or top-dose-only effect, or another doubt; inactive = no such curve, though single readings can be large; an effect the other way counts as inactive or inconclusive. Potency is read from the fitted curve at half-maximal effect.
SMILES,Nrf2 activator,Nrf2 inh,IDH1 R132H inh,A549 viability,ELG1 repair inh
Cc1ccc(C)c(N2CCN(C(=O)CCCn3c(=S)[nH]c4cc5c(cc4c3=O)OCO5)CC2)c1,2%,?,0%,-3%,9.2µM*
COc1ccc(CNC(=O)c2cc(=O)c3ccccc3o2)cc1,-1%,13µM*,-6%,3%,?
Cc1cc(OCC(=O)Nc2ccc(Br)cc2)cc2c1C(=O)CC(C)(C)O2,5%,-7%,5%,3%,15µM*
CS(=O)(=O)c1ccc(C(=O)OCC(=O)NCC2CCCO2)cc1[N+](=O)[O-] (stereo not drawn),.,-3%,.,-2%,.
COc1ccccc1CNC(=O)Cn1c(=O)ccc2cc(S(=O)(=O)N3CCCC3)ccc21,0%,.,-8%,-3%,.
Fc1ccc(Nc2nc(N3CCOCC3)nc(N3CCOCC3)n2)cc1,-1%,-5%,27%,?,?
CCNc1nc(Oc2ccc(C(=O)OC)cc2)nc(N(C)C)n1,0%,28%,0%,-4%,-18%
N#C/C(=N\Nc1cccc(Cl)c1)C(=O)c1ccccc1,4%,?,0%,18µM*,?
Cc1ccc(N2CC(C(=O)Nc3nccs3)CC2=O)cc1Cl (stereo not drawn),-2%,?,2%,16µM*,?
Cc1ccccc1-n1c(SCC(=O)c2ccccc2)nnc1-c1ccc(F)cc1,5%,.,8%,-1%,.
CSCCC(C(=O)Nc1c(C)cccc1C)N1CCN(c2ccc(F)cc2)CC1 (stereo not drawn),-1%,.,.,.,.
Oc1ccc(N2CCN(C(c3ccc(Cl)cc3)c3nnnn3Cc3ccc(F)cc3)CC2)cc1 (stereo not drawn),.,-17%,.,-13%,.
O=C1/C(=C/c2ccncc2)Cc2ccccc21,7%,-8%,-12%,-2%,3%
Cc1cn(C2CCCO2)c(=O)nc1N (stereo not drawn),0%,-6%,-1%,-4%,.
CCC(Sc1nc2ccccc2c2nc(CCn3c(C)nc4ccccc43)nn12)C(=O)Nc1ccc(F)cc1 (stereo not drawn),-1%,.,3%,-4%,.
Cc1cc(/C=N/n2cnnc2)c(C)n1-c1ccccc1,6%,.,6%,-1%,28%
O=S(=O)(c1cccs1)N1CCN(CC(O)COc2cccc(Br)c2)CC1 (stereo not drawn),0%,?,2%,14%,21µM*
COc1ccc2[nH]c3c(c2c1)CCN1C(=O)C(CC(=O)NCC24CC5CC(CC(C5)C2)C4)C[C@H](C(=O)N2CCCCC2)[C@@]31C (stereo partly drawn),0%,?,-24%,?,13µM*
O=c1cc(NCc2ccco2)c2ccccc2o1,13µM*,-17%,1%,-3%,-6%
CC(C)CNC(=O)COc1ccc(Sc2ccc(OCC(=O)NCC(C)C)cc2)cc1,0%,?,1%,-4%,-1%
COCCn1c(C)cc(O)c(C(c2ccccc2OC)N2CCN(c3ccccc3)CC2)c1=O (stereo not drawn),0%,.,-2%,4%,.
COC(=O)c1c(N2C(=O)Nc3ccccc3N2O)sc(C)c1C,0%,3%,-7%,0%,5%
COc1ccc(CN(C(=O)c2cccs2)C(C(=O)NC2CCCCC2)c2ccc3ncccc3c2)cc1 (stereo not drawn),3%,-6%,5%,-5%,?
C[n+]1c(-c2ccccc2)cc2c(=Cc3ccc([N+](=O)[O-])cc3)c3ccccc3n21,5%,?,3%,?,.
CC(=O)Nc1ccc(S(=O)(=O)NCCSCc2ccccc2Cl)cc1,0%,10µM*,13%,-1%,-19%
SMILES,Nrf2 activator,Nrf2 inh,IDH1 R132H inh,A549 viability,ELG1 repair inh
COc1ccc(/C=C2\Sc3ccc(C(=O)NC4CC4)cc3N(C)C2=O)cc1OC,5%,?,-2%,-8%,12µM*
COc1ccc(-n2cc(C(=O)N(CCN(C)C)Cc3ccccc3)c3ccccc3c2=O)cc1,1%,?,-3%,7%,.
c1cncc(CNc2ncnc3sccc23)c1,0%[9.22 µM],-30%,-9%,1%,21µM*
COc1ccc(C(=O)N2CCN(C(=O)c3ccc(-c4ccccc4)cc3)CC2)cc1OC,0%,13µM*,2%,1%,?
Cc1cc(C)cc(NC(=O)N2CCC3(CC2)Oc2ccccc2C(=O)N3Cc2ccccc2F)c1,4%,?,.,0%,.
COc1ccccc1-c1cnn2c(NC3CCCC3)cc(C)nc12,3%,?,-4%,1%,?
CCCNC(=O)OC[C@H]1O[C@H](CCO/N=C(\C)CCN2CCc3nc(-c4ccccc4)c(-c4ccccc4)cc3C2)C=C[C@@H]1Oc1ccc(OC)cc1,.,.,.,.,6.5µM*
COc1ccc(C(=O)/C(C#N)=N/Nc2cccc([N+](=O)[O-])c2)cc1,?,23µM*,2%,?,?
COc1cc(C2CC(=O)N(Cc3ccc(F)cc3)c3ccccc3S2)cc(OC)c1OC (stereo not drawn),-3%,16µM*,-9%,-20%,.
CCOC(=O)c1sc(N2C(=O)C(O)=C(C(=O)c3ccc(C)o3)C2c2ccc(OC)c(OC)c2)nc1C (stereo not drawn),0%,?,-12%,?,-15%
CC(C)c1cnc2c(c1SCc1cccc(F)c1)c(=O)n(C)c(=O)n2C,8%,.,-2%,4%,.
O=C(CCl)N(C1CCCC1)C1CCS(=O)(=O)C1 (stereo not drawn),29%,21µM*,1%,-9%,?
O=C(Cc1ccccc1)N/N=C/c1cc(Br)cc(Br)c1O,-1%,?,-5%,2%,6.5µM*
Cc1cc(C)cc(NS(=O)(=O)c2ccc(-c3cc(C)no3)cc2)c1,0%,?,19%,-12%,.
CN(C)S(=O)(=O)c1cccc(N=c2scc(-c3ccc4c(c3)NC(=O)CO4)n2CC2CCCO2)c1 (stereo not drawn),6%,.,0%,-3%,23µM*
COC(=O)c1ccc(OC)c(CSc2nnc(COc3ccc(OC)cc3)o2)c1,1%,13µM*,5%,.,-22%
O=C(NC(=S)NNC(=O)c1ccccc1[N+](=O)[O-])c1ccc(Br)cc1,10%,3%,-11%,-9%,13%
